Data published in PubChem BioAssay (NCI).
About 79,000 compounds went through this panel and 15% of them were active in at least one assay; those are over-represented in the sample as a whole. Rule as the data show it: active = growth inhibition above about 70%; inactive = the rest. *1 amine or outer side, *2 acyl side, *3 side chain or, on linkers, in order; H or OH if unused. Where a SMILES comes first, the peptide text is derived from it. Bridges are numbered along the chain shown (N, C = ends). [ ]: non-standard residue; d: D form. The star is where a group is joined. Fmoc = O=C(OCC1c2ccccc2-c2ccccc21)*; X9 = O=C(C(CCCCNO[*:3])N[*:1])[*:2]

Tests used:
[1] = NCI Yeast Anticancer Drug Screen. Data for the rad50 strain (AID 155);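 also: 0% = growth of vehicle-only cultures of the same strain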; conditions: S. cerevisiae rad50 strain growth inhibition; at 50.0 µM; hits give high values
In short: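 Readout: growth inhibition relative to vehicle-treated cultures. Compound exposure was carried out in a genetically defined yeast strain deficient in DNA damage repair.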

[2] = NCI Yeast Anticancer Drug Screen. Data for the mec2-1 strain (AID 157); conditions: S. cerevisiae mec2-1 strain, at 50.0 µM, hits give high values
In short: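 mec2-1 yeast strain, carrying an alteration in DNA damage repair or cell cycle control, was exposed to compounds; growth inhibition was measured relative to vehicle-treated controls.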

[3] = NCI Yeast Anticancer Drug Screen. Data for the sgs1 mgt1 strain (AID 161);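 also: 0% = growth of cultures given vehicle only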; conditions: S. cerevisiae sgs1 mgt1 strain, at 50.0 µM, hits give high values
In short: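 This yeast growth screen uses a strain with defined DNA-repair lesions; compound-treated growth is compared with vehicle-treated growth.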

[4] = NCI Yeast Anticancer Drug Screen. Data for the cln2 rad14 strain (AID 165);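 also: 0% = growth equal to vehicle treated cultures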; conditions: S. cerevisiae cln2 rad14 strain, at 50.0 µM, hits give high values
In short: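 Yeast carrying cln2 and rad14 alterations (cell cycle control and DNA damage repair) were exposed to compounds. Growth inhibition was measured against vehicle-treated controls.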

[5] = NCI Yeast Anticancer Drug Screen. Data for the bub3 strain (AID 167); conditions: S. cerevisiae bub3 mutant strain, at 50.0 µM, hits give high values
In short: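 Readout: yeast growth inhibition, expressed relative to vehicle-only wells. The test organism is a mutant strain from a panel with lesions in DNA repair or checkpoint genes.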

[6] = NCI Yeast Anticancer Drug Screen. Data for the mlh1 rad18 strain (AID 175); conditions: S. cerevisiae mlh1 rad18 strain growth inhibition; at 50.0 µM; hits give high values
In short: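 Growth inhibition of the yeast strain was measured after compound exposure and expressed relative to vehicle-treated controls. The strain carries defined defects in DNA damage repair.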

Measured: growth inhibition

COc1ccc(/C=C/C=C/C(=O)O)cc1OC
inactive: [1] -2.8% | [2] -9.7% | [3] -12.4% | [4] 5.85% | [5] 2.8% | [6] 15.1%

NC(N)=NC1NCC(=O)S1 (stereo unspecified)
inactive: [1] 0.2% | [2] -5.65% | [3] 4.3% | [4] 4.6% | [5] 7.15% | [6] 21.9%

NC(=O)CNC(=O)C1CCCN1C(=O)C1CCCCNOC(=O)CCC(NC(=O)OCC2c3ccccc3-c3ccccc32)C(=O)NC(Cc2c[nH]c3ccccc23)C(=O)N1 (stereo unspecified) (Fmoc-EW[X9]PG-NH2; ester 1-3; configuration not given here)
inactive: [1] -16.5% | [2] -14.7% | [3] -22.2% | [4] 18.4% | [5] 4.1% | [6] -6.35%

N#CCN1CCOCC1
inactive: [1] 31.5% | [2] -1.55% | [3] 4.45% | [4] 15.2% | [5] 10.2% | [6] 27.1%

CSc1n[nH]c(N)c1C(=O)Nc1ccc(C)cc1
inactive: [1] 19.9% | [2] 10.8% | [3] 39.5% | [4] 22.4% | [5] 49.2% | [6] 10.6%

CC1(C)C(=O)/C=C\C(=O)C(C)(C)C(=O)/C=C\C(=O)C(C)(C)C(=O)/C=C\C(=O)C(C)(C)C(=O)/C=C\C1=O
inactive: [1] 12.1% | [2] 0.25% | [3] -9.05% | [4] 10.5% | [5] -13.2% | [6] 12.7%

COC(=O)C1(CC(=O)c2cccc3ccccc23)NC(=S)NC(=O)C1C#N (stereo unspecified)
inactive: [1] 0.55% | [2] 15.7% | [3] -17.4% | [4] -13.3% | [5] -0.7% | [6] -9.35%

CCOC(=O)C1C/C2=C(/CCCCCCCCCC2)SCCCS1 (stereo unspecified)
inactive: [1] 4.35% | [2] 5.2% | [3] -9% | [4] 2.15% | [5] -13.7% | [6] -23.7%

Nc1nc(N)c(N=Nc2ccc(C(=O)O)c(O)c2)c(N)n1
inactive: [1] 5.5% | [2] 3.5% | [3] -0.7% | [4] 12.8% | [5] -11.9% | [6] 13%

COc1cc(C2C(Cl)C(=O)N2NC(=O)c2ccc(NC(C)=O)cc2)cc(Br)c1O (stereo unspecified)
inactive: [1] -0.25% | [2] -14.8% | [3] -9.6% | [4] -24.9% | [5] -7.9% | [6] -30.9%

O=C1C(=O)c2ccccc2C(O)=C1CCCc1ccc(S(=O)(=O)c2ccccc2)cc1
inactive: [1] 2.35% | [2] 11.8% | [3] 0.7% | [4] 55.1% | [5] 16.2% | [6] 9.2%

O=C(O)Cc1ccc2c(c1)C(=O)C(=O)N2
inactive: [1] 18.6% | [2] 18.6% | [3] 7.05% | [4] -8.75% | [5] -18.7% | [6] 15.1%

COCCOCCOCCOC(C)=O
inactive: [1] 21.6% | [2] 12.4% | [3] 8.3% | [4] 6.2% | [5] -5.3% | [6] -0.65%

CC(=O)CC(=O)NCc1cccc(C)n1
inactive: [1] 38.1% | [2] 24.6% | [3] 28.6% | [4] -8.15% | [5] 20.9% | [6] 24.1%

Clc1ccc2cc3ccccc3cc2c1
inactive: [1] -16.7% | [2] 2.5% | [3] -3.95% | [4] -16.4% | [5] 5.8% | [6] -21%

CC(=O)c1ccc2ccc3ccccc3c2c1
inactive: [1] 15.2% | [2] -0.6% | [3] 18.6% | [4] -31.1% | [5] 1.15% | [6] 11.8%

CC(=O)Nc1ccc2c(c1)C(=O)c1cc(Cl)ccc1-2
inactive: [1] 0.25% | [2] -6.05% | [3] 5.75% | [4] -28.1% | [5] -2.05% | [6] -9.35%

O=C1NC(c2ccccc2)(c2ccccc2)C(=O)N1CCCCCCN1C(=O)NC(c2ccccc2)(c2ccccc2)C1=O
inactive: [1] 8.35% | [2] 3.45% | [3] 4% | [4] 0.25% | [5] -7.15% | [6] 18.2%

CC1(C)C2CCC1(C)C(S)C2 (stereo unspecified)
inactive: [1] 7.5% | [2] -1% | [3] -2.75% | [4] -57.1% | [5] -2% | [6] 11.9%

Cc1cccc(N=Nc2ccc(N=Nc3c(O)ccc4ccccc34)cc2C)c1
inactive: [1] -3.5% | [2] 2.85% | [3] 16.4% | [4] 0.65% | [5] 17.3% | [6] 11.2%

CCC[n+]1ccccc1C
inactive: [1] -0.95% | [2] 19.4% | [3] -4.3% | [4] 1.35% | [5] 7.9% | [6] 3.65%

CCOC(=O)c1cccc2ncccc12
inactive: [1] -1.6% | [2] 9.35% | [3] -2.8% | [4] -28.2% | [5] -9.05% | [6] 10.8%

CC1=CC[P+](Cc2ccccc2)(c2ccccc2)C1 (stereo unspecified)
inactive: [1] -25.4% | [2] 14.7% | [3] 22.2% | [4] 4.35% | [5] 8.2% | [6] 8.8%

C/C(=N\N=C(/C)c1ccc(N)cc1)c1ccc(N)cc1
inactive: [1] 15.9% | [2] 5% | [3] 1.9% | [4] -3.3% | [5] 13.9% | [6] 9%

O=C(O)c1c[nH]c2c(ccc3[nH]cc(C(=O)O)c(=O)c32)c1=O
inactive: [1] -14.1% | [2] -36.4% | [3] -33.2% | [4] -32.2% | [5] -40.7% | [6] -13.6%

CC(C)(C)OC(=O)NC1CC=CCC1NC(=O)OC(C)(C)C (stereo unspecified)
inactive: [1] -52.7% | [2] -11.6% | [3] -16.6% | [4] -19.6% | [5] -17.8% | [6] -29.1%

Brc1c2ccccc2cc2ccccc12
inactive: [1] 22% | [2] 29.8% | [3] 25% | [4] -8.8% | [5] 63.4% | [6] 42.6%

CCCC1OCC(CC)C(CCC)O1 (stereo unspecified)
inactive: [1] 25.5% | [2] 4.95% | [3] 6.25% | [4] -37% | [5] 7.4% | [6] 2.7%

CCCCC(O)C(=O)NCCC(=O)c1ccccc1 (stereo unspecified)
inactive: [1] -7.1% | [2] 5.95% | [3] 3.45% | [4] 22.9% | [5] 14.1% | [6] 20.4%

CCCCCCCCCCCCCCCC(=O)NCNC(=O)CCCCCCCCCCCCCCC
inactive: [1] -2.15% | [2] -9.75% | [3] -20.4% | [4] -6.55% | [5] 2.65% | [6] -14.2%

CC(=O)NCCc1ccc(Cl)c(Cl)c1
inactive: [1] 13.6% | [2] -4.25% | [3] -5.95% | [4] -0.6% | [5] 3.35% | [6] -3.3%

COc1ccc(/C=C(\C#N)c2ccccc2NC(C)=O)cc1
inactive: [1] 6.9% | [2] 7.4% | [3] -2.95% | [4] -42.8% | [5] -10.5% | [6] 19.8%

C#CCCC#C
inactive: [1] -4.4% | [2] -17.3% | [3] 8.4% | [4] 6% | [5] -16.1% | [6] -5.8%

C/C=C(\C)C(=O)OC1CC(C)(O)C(=O)C(OC(=O)/C(C)=C/C)C2(C)CCC(O)(C(C)C)C12 (stereo unspecified)
inactive: [1] -27.2% | [2] -30.1% | [3] -34.7% | [4] -16.8% | [5] -15% | [6] -24.8%

CC(C(=O)O)/C(=C\c1ccccc1)C(=O)O (stereo unspecified)
inactive: [1] 16.6% | [2] 7.25% | [3] 21.6% | [4] -17.5% | [5] 12.6% | [6] 11.4%

CC(=O)CC(=O)CCCCC(=O)O
inactive: [1] -0.15% | [2] -11.1% | [3] -6.55% | [4] -22.6% | [5] -5.6% | [6] 4.8%

CC(=O)NNc1nc(C)c(C(/C=C/c2ccc(NC(C)=O)cc2)=N/NS(=O)(=O)c2ccc(C)cc2)s1
inactive: [1] -6.75% | [2] -23.8% | [3] 3.15% | [4] -6.2% | [5] 6.35% | [6] -21.4%

O/N=C1/C(=C/c2ccccc2)CCCC1C(NO)c1ccccc1 (stereo unspecified)
inactive: [1] 27.9% | [2] 10.2% | [3] 27.2% | [4] 28.1% | [5] 17.1% | [6] 57.6%

C=C(Cl)C(C)(Cl)CCC(Cl)C(C)(C)Cl (stereo unspecified)
inactive: [1] 21.9% | [2] 16.4% | [3] 29.6% | [4] 42.5% | [5] 32.2% | [6] 25.3%

COc1cccc2c1C1(O)C2CCCC12OCCCO2 (stereo unspecified)
inactive: [1] -26.3% | [2] -10.3% | [3] -50% | [4] 6.5% | [5] -29.4% | [6] -31.2%

CC(=O)CCc1ccc2c(c1)OCCO2
inactive: [1] 27.9% | [2] -10.7% | [3] -7.55% | [4] -83.2% | [5] -3.8% | [6] -20.9%
